Holding throughout (settings): n = 1
The test system of assay [1] is CSNK1A1.
Assay [2] deals with CSNK1D.
For assay [3], the system named is CSNK1E.
Assay [4] concerns CSNK1G1.
The test system of assay [5] is CSNK1G2.
The test system of assay [6] is CSNK1G3.
Assay [7] has as its system CSNK2A1.
Assay [8] concerns CSNK2A2.
Assay [9] deals with T1, CTK.
T1 construct: gene MATK

Assay [10] has as its system DAPK1.
Setting [11] is: concentration: 1 μM, replicates: in singlicate.

Read-outs that look alike come from different tables or passages of the source.
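Also: KINOMEscan kinase panel screen.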

As for `O=C(O)COc1ncnc2cc(-c3ccc4[nH]ncc4c3)sc12`, the “%Inh” value in assay [1] (setting [11]) amounted to 33%; in assay [2] (setting [11]), 0%; in assay [3] (setting [11]) it was 0%; in assay [4] (setting [11]), 17%; in assay [5] (setting [11]) it was 10%; in [6] (setting [11]), 34%. The “%Inh” value in assay [7] (setting [11]) is 37%; in assay [8] (setting [11]), 20%; in assay [9] (setting [11]), 14%; in [10] (setting [11]) it was 17%.

As for `Cl.Oc1ccc(-c2nc(-c3ccccc3)[nH]c2-c2ccncc2)cc1` [SB-428218], the “%Inh” value in [1] (setting [11]) was 0%; in assay [2] (setting [11]), 37%; in [3] (setting [11]), 28%; in [4] (setting [11]) it was 18%; in assay [5] (setting [11]), 0%; in assay [6] (setting [11]), 0%. Also, the “%Inh” value in [7] (setting [11]) is 0%; in assay [8] (setting [11]), 0%; in [9] (setting [11]), 0%; in assay [10] (setting [11]) it was 3%.

`Cn1ccc2ncnc(Oc3ccc(Nc4nc5ccccc5[nH]4)cc3)c21`: the “%Inh” value in assay [1] (setting [11]), in assay [2] (setting [11]), in assay [3] (setting [11]), in assay [4] (setting [11]), in assay [5] (setting [11]) and in [6] (setting [11]) was 0% throughout. Besides, the “%Inh” value in assay [7] (setting [11]), in [8] (setting [11]), in assay [9] (setting [11]) and in assay [10] (setting [11]) was 0% throughout.

As to `CN(C)CCN(C)C(=O)c1cc(-c2ccncc2)c(-c2ccc(Cl)c(O)c2)o1.Cl.Cl` [SB-710397], the “%Inh” value in assay [1] (setting [11]) is recorded as 62%; in [2] (setting [11]), 90%; in assay [3] (setting [11]), 93.4%; in assay [4] (setting [11]), 0%; in assay [5] (setting [11]) it was 0%; in [6] (setting [11]), 14%. Also, the “%Inh” value in [7] (setting [11]) came to 0%; in assay [8] (setting [11]), 4%; in assay [9] (setting [11]), 0%; in [10] (setting [11]), 4%.

Turning to `COC(=O)c1c(-c2ccccc2)c2cc(OC)ccc2c(=O)n1Cc1ccccc1`, the “%Inh” value in [1] (setting [11]) is on record as 9%; in assay [2] (setting [11]), 0%; in assay [3] (setting [11]), 0%; in assay [4] (setting [11]) it was 8%; in [5] (setting [11]) it was 0%; in assay [6] (setting [11]), 0%. Further, the “%Inh” value in [7] (setting [11]) was found to be 0%; in [8] (setting [11]), 27%; in assay [9] (setting [11]) it was 26%; in assay [10] (setting [11]), 37%.

In the case of `COc1ccc(CNC(=O)NC2CCN(c3ccnc(Nc4cc(OC)c(OC)c(OC)c4)n3)C2)cc1` (centres unmarked) [GSK1379748], the “%Inh” value in assay [1] (setting [11]) came out at 0%; in assay [2] (setting [11]) it was 0%; in assay [3] (setting [11]), 14%; in assay [4] (setting [11]) it was 0%; in assay [5] (setting [11]), 0%; in [6] (setting [11]) it was 23%. In addition, the “%Inh” value is given as 6% in [7] (setting [11]), 9% in assay [8] (setting [11]), 0% in assay [9] (setting [11]) and 0% in [10] (setting [11]).

Take `COC(=O)c1c(-c2ccccc2)c2cc(C(=O)O)ccc2c(=O)n1Cc1ccccc1`: the “%Inh” value in assay [1] (setting [11]) is given as 0%; in assay [2] (setting [11]), 7%; in [3] (setting [11]), 0%; in [4] (setting [11]), 0%; in [5] (setting [11]) it was 0%; in [6] (setting [11]), 0%. Moreover, the “%Inh” value in [7] (setting [11]), in assay [8] (setting [11]), in assay [9] (setting [11]) and in assay [10] (setting [11]) was 0% in each case.

For the molecule `NC(=O)c1nnc2ccccc2c1N`, the “%Inh” value in [1] (setting [11]) was 66%; in assay [2] (setting [11]), 49%; in [3] (setting [11]), 37%; in assay [4] (setting [11]), 9%; in [5] (setting [11]), 0%; in assay [6] (setting [11]), 43%. Also, the “%Inh” value in assay [7] (setting [11]) stood at 11%; in [8] (setting [11]) it was 24%; in assay [9] (setting [11]), 0%; in assay [10] (setting [11]) it was 2%.

For `Cc1ccc(NC(=O)Nc2cccc(C(F)(F)F)c2)cc1` [GSK955403], the “%Inh” value in assay [1] (1 µM) is 0%; in [2] (1 µM), 0%; in assay [3] (1 µM) it was 0%; in assay [4] (1 µM), 0%; in assay [5] (1 µM), 1%; in assay [6] (1 µM) it was 0%. In addition, the “%Inh” value stood at 1% in [7] (1 µM), 0% in assay [8] (1 µM), 0% in [9] (1 µM) and 18% in [10] (1 µM).

As to `Cc1cccc(-c2nc(Nc3ccncc3)c3ccccc3n2)n1` [GW855857], the “%Inh” value is recorded as 46% in assay [1] (setting [11]); 73% in [2] (setting [11]); 77% in assay [3] (setting [11]); 0% in [4] (setting [11]); 20% in [5] (setting [11]); 12% in assay [6] (setting [11]). The “%Inh” value in [7] (setting [11]), in assay [8] (setting [11]), in assay [9] (setting [11]) and in [10] (setting [11]) was 0% each time.

With `Cn1cncc1-c1ccc2ncnc(Nc3ccc(OCc4ccccc4)cc3)c2c1` [GW320571], the “%Inh” value in assay [1] (setting [11]) turned out to be 0%; in [2] (setting [11]), 20%; in assay [3] (setting [11]), 99.4%; in [4] (setting [11]) it was 0%; in [5] (setting [11]) it was 15%; in [6] (setting [11]) it was 19%. Also, the “%Inh” value came to 26% in [7] (setting [11]), 15% in assay [8] (setting [11]), 0% in [9] (setting [11]) and 0% in [10] (setting [11]).

Take `Cc1ccc(-c2cc(-c3c[nH]nc3-c3ccccn3)ccn2)cc1` [GW684088]: the “%Inh” value in assay [1] (setting [11]) stood at 21%; in assay [2] (setting [11]), 26%; in assay [3] (setting [11]), 18%; in assay [4] (setting [11]), 10%; in assay [5] (setting [11]), 22%; in assay [6] (setting [11]), 24%. The “%Inh” value came out at 0% in assay [7] (setting [11]), 0% in [8] (setting [11]), 0% in [9] (setting [11]) and 11% in assay [10] (setting [11]).

With `Nc1ncnc2[nH]c(-c3ccccc3)nc12` [AH5015], the “%Inh” value in assay [1] (setting [11]) was found to be 0%; in assay [2] (setting [11]), 21%; in assay [3] (setting [11]), 14%; in assay [4] (setting [11]), 11%; in assay [5] (setting [11]) it was 0%; in [6] (setting [11]), 9%. Besides, the “%Inh” value was found to be 29% in [7] (setting [11]), 100% in assay [8] (setting [11]), 5% in assay [9] (setting [11]) and 4% in assay [10] (setting [11]).

With `CCn1c(-c2cccnc2O)nc2cnccc21` [SB-736715], the “%Inh” value in assay [1] (setting [11]) turned out to be 16%; in [2] (setting [11]), 0%; in assay [3] (setting [11]), 0%; in [4] (setting [11]) it was 0%; in assay [5] (setting [11]), 0%; in [6] (setting [11]), 0%. Besides, the “%Inh” value in assay [7] (setting [11]) came to 0%; in assay [8] (setting [11]), 0%; in assay [9] (setting [11]) it was 3%; in assay [10] (setting [11]) it was 0%.

Regarding `COc1ccccc1-c1ccc2c(NC(=O)C3CC3)n[nH]c2n1` [SB-711239], the “%Inh” value in assay [1] (setting [11]) is listed as 10%; in assay [2] (setting [11]), 0%; in [3] (setting [11]) it was 2%; in assay [4] (setting [11]), 0%; in assay [5] (setting [11]), 5%; in assay [6] (setting [11]), 11%. For the same molecule, the “%Inh” value in assay [7] (setting [11]), in assay [8] (setting [11]), in assay [9] (setting [11]) and in assay [10] (setting [11]) was 0% each time.

Regarding `O=C(Nc1n[nH]c2cc(-c3cccc(F)c3F)ccc12)C1CC1` [SB-733894], the “%Inh” value in assay [1] (setting [11]) stood at 16%; in [2] (setting [11]) it was 17%; in assay [3] (setting [11]), 0%; in assay [4] (setting [11]), 0%; in assay [5] (setting [11]), 4%; in assay [6] (setting [11]), 0%. Moreover, the “%Inh” value in assay [7] (setting [11]) came out at 0%; in assay [8] (setting [11]), 29%; in [9] (setting [11]), 56%; in assay [10] (setting [11]) it was 20%.

In the case of `O=C(Nc1n[nH]c2nc(-c3nccs3)c(Br)cc12)C1CCCC1` [SB-742609], the “%Inh” value in [1] (setting [11]) came to 25%; in [2] (setting [11]) it was 42%; in assay [3] (setting [11]), 11%; in assay [4] (setting [11]), 0%; in [5] (setting [11]), 0%; in [6] (setting [11]), 22%. Also, the “%Inh” value in [7] (setting [11]), in assay [8] (setting [11]), in [9] (setting [11]) and in assay [10] (setting [11]) was 0% throughout.
